# Reference: PMC5836133, “The intracellular immune receptor Rx1 regulates the DNA-binding activity of a Golden2-like transcription factor”
# Over roughly 16,000 sequences, “e-score” has its median near -0.044; the highest 2% begin near 0.38. For the sample, the highest values were picked, then their nearest neighbours and some sequences at random.
# Target: T1, GST-NbGlk1(82-244) (Nicotiana benthamiana)
# T1 chain: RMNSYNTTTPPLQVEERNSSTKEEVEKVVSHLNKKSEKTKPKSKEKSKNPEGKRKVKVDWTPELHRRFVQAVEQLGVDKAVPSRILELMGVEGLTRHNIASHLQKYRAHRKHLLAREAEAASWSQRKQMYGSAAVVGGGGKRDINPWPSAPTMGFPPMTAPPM
# Assay: protein-binding microarray; NbGlk1 is a Golden2-like transcription factor of Nicotiana benthamiana; high values mean tight binding
# Conditions: protein: recombinant; tags: GST (pTH6838); dsDNA, one strand shown
row,Sequence,binding signal [E-score]
1,AGATATGA,0.318 ± 0.00331
2,AAATCCGC,0.432 ± 0.0197
3,AGCTAGAT,0.216 ± 0.00676
4,AATCTTCA,0.388 ± 0.01
5,AAGATATT,0.393 ± 0.0518
6,ATATTACG,0.331 ± 0.0353
7,CAAGAATC,0.3851 ± 0.0038
8,ATCGGCAA,0.216 ± 0.00468
9,ATTCTAAA,0.221 ± 0.0153
10,CAATCCGA,0.35 ± 0.00607
11,AATTGGAT,0.2 ± 0.0585
12,AAATCCAG,0.413 ± 0.0172
13,AAAAATCG,0.389 ± 0.0127
14,ATTGCAAT,0.305 ± 0.0598
15,ATTATTTC,0.219 ± 0.0605
16,ATCCACAT,0.256 ± 0.0906
17,AGATTTGA,0.327 ± 0.0876
18,ATAATCCG,0.337 ± 0.0347
19,ATCTCTTC,0.286 ± 0.00741
20,ATTTAAGA,0.236 ± 0.0208
21,CAAAATAC,0.244 ± 0.00367
22,AATAGATT,0.406 ± 0.0231

row,Sequence,binding signal [E-score]
1,AAGATCCT,0.339 ± 0.00784
2,AATTCCCG,0.27 ± 0.108
3,ACTAAAAT,0.281 ± 0.0324
4,ATCTAACC,0.266 ± 0.0179
5,ATCGCGCA,0.358 ± 0.0372
6,ATTACCTG,0.213 ± 0.0963
7,AGGATATC,0.469 ± 0.00696
8,ATATCACA,0.369 ± 0.031
9,ATTTTTTG,0.315 ± 0.021
10,ATTCTGAC,0.242 ± 0.101
11,CAGAAATC,0.405 ± 0.0372
12,ATTCCGAG,0.275 ± 0.0409
13,AGGATCTA,0.314 ± 0.04
14,AAGATAAT,0.221 ± 0.0513
15,ATAGATTG,0.327 ± 0.0261
16,AAATCACA,0.349 ± 0.00405
17,AGATCTAT,0.337 ± 0.0129
18,ATATATCC,0.262 ± 0.0686
19,ATTTTCGA,0.266 ± 0.0802
20,AATCGCGG,0.317 ± 0.0232
21,AATCCGAT,0.432 ± 0.00878
22,AGACAATC,0.3189 ± 0.000404

row,Sequence,binding signal [E-score]
1,AAAATAAT,0.205 ± 0.0493
2,ATTACGTG,0.343 ± 0.0114
3,ATTACGAA,0.341 ± 0.0714
4,AAAGAAAT,0.26 ± 0.02
5,AATATCCA,0.396 ± 0.0292
6,AATCCTCG,0.345 ± 0.0473
7,ATTGCGTG,0.388 ± 0.00526
8,AGATTGCC,0.4477 ± 0.0014
9,ATATCAAA,0.228 ± 0.00678
10,AGGGAGAT,0.281 ± 0.00745
11,AAATCTAG,0.452 ± 0.0158
12,CACAATCC,0.366 ± 0.0571
13,ATATGCAA,0.29 ± 0.0125
14,AAAGATCG,0.278 ± 0.0495
15,ATTTTCAG,0.282 ± 0.0614
16,ATCTGCGA,0.35 ± 0.033
17,ATTGCATG,0.221 ± 0.0421
18,AGAGAATC,0.4789 ± 0.00191
19,AATCGCCT,0.225 ± 0.129
20,CAATTCCC,0.217 ± 0.0511
21,AATCTGCT,0.37 ± 0.0413
22,AATCAAAA,0.296 ± 0.0471

row,Sequence,binding signal [E-score]
1,ATTCTATA,0.284 ± 0.0791
2,ATATTCTA,0.25 ± 0.0067
3,ATTCTAGA,0.2 ± 0.0443
4,AAATCCAT,0.422 ± 0.0113
5,AGGATCCT,0.307 ± 0.0236
6,ATAATCAG,0.222 ± 0.0278
7,ATTCAGGA,0.206 ± 0.0808
8,ATTCTTCA,0.324 ± 0.0737
9,AGCGAGAT,0.269 ± 0.0866
10,ACAAGATA,0.322 ± 0.00757
11,AATCTTGA,0.3773 ± 0.0026
12,AAATCCCC,0.368 ± 0.0151
13,CAAATCGG,0.252 ± 0.00458
14,CAAAAATC,0.399 ± 0.00565
15,ATTGAAAA,0.214 ± 0.0168
16,ATATGGAA,0.219 ± 0.0165
17,ATCTCTTG,0.379 ± 0.0245
18,ATCTGTCG,0.268 ± 0.0941
19,ACGGATTC,0.405 ± 0.00859
20,AGATTGCA,0.4641 ± 0.00231
